# From a collection of fitness landscapes (doi:10.1016/j.celrep.2020.107928)
# Over roughly 81,000 sequences, “one-hybrid fitness for binding parS DNA” has its median near -0.17; the highest 2% begin near 0.51. The list comes from a sample in which the highest values are over-represented; it also holds similar and randomly drawn sequences.
# B1: Caulobacter ParB omega fusion; a variant is named by its letters at X, in order, B8GW30 (parent)
# chain: MESVVVGEPGMSEGRRGLGRGLSALLGEVDAAPAQAPGEQLGGSREAPIEILQRNPDQPRRTFREEDLEDLSNSIREKGVLQPILVRPSPDTAGEYQIVAGERAWRAAQRAGLKTVPIMVRELDDLAVLEIGIIENVQRADLNVLEEALSYKVLMEKFERTQENIAQTIGKSXSHVANXMRLLXLPDEVQSYLVSGELTAXHARAIAAAADPVALAKQIIEGGLSVRETEALARKAPNLSAGKSKGGRPPRVKDTDTQALESDLSSVLGLDVSIDHRGSTGTLTITYATLEQLDDLCNRLTRGI
# Variants of: B1
# Assay: one-hybrid fitness for binding parS DNA (scaled: cognate 1, non-cognate 0); higher = stronger binding
# Conditions: with parS DNA site
# How it was run: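 Fitness is the rescaled log change in variant-to-wild-type read ratio, measured by Illumina sequencing of plasmids before and after bacterial one-hybrid selection. The scale puts cognate at 1 and non-cognate at 0. Selection of Caulobacter ParB libraries, four specificity codons randomised, took place in E. coli USO with a HIS3 reporter, site 19 bp from the promoter, over 48 hours at 37°C on M9-minus-histidine with 0.1 mM IPTG and 5 mM 3-AT.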
row,Variant,one-hybrid fitness for binding parS DNA
1,CNSF,≤ 0.2
2,GRPA,≤ 0.2
3,CRST,≤ 0.2
4,IKCT,≤ 0.2
5,RMMP,≤ 0.2
6,RAMQ,≤ 0.2
7,RAMR,≤ 0.2
8,RFMN,0.242
9,RKMH,≤ 0.2
10,RMMC,0.992
11,RKMC,0.897
12,RKMP,≤ 0.2
13,RMMN,0.435
14,RAMC,0.956
15,RFMD,≤ 0.2
16,RFMC,0.824
17,TLMF,≤ 0.2
18,GTMC,≤ 0.2
19,LVSA,≤ 0.2
20,ITSK,≤ 0.2
21,DYWG,≤ 0.2
22,THDS,≤ 0.2
23,RKMK,≤ 0.2

row,Variant,one-hybrid fitness for binding parS DNA
1,YPLS,≤ 0.2
2,RHMC,0.908
3,RHMN,0.389
4,RHMP,≤ 0.2
5,RTMC,0.982
6,RSMP,≤ 0.2
7,RTMP,≤ 0.2
8,RTMN,0.433
9,RSMD,≤ 0.2
10,RSMC,0.928
11,AGSI,≤ 0.2
12,PTDS,≤ 0.2
13,FNHS,≤ 0.2
14,TAPE,≤ 0.2
15,GYWS,≤ 0.2
16,EPIG,≤ 0.2
17,PHQC,≤ 0.2
18,MHER,≤ 0.2
19,KLAC,≤ 0.2
20,REVS,≤ 0.2
21,REKG,0.533
22,REKN,≤ 0.2
23,REKS,0.66

row,Variant,one-hybrid fitness for binding parS DNA
1,REYS,0.287
2,RERH,≤ 0.2
3,REYG,≤ 0.2
4,RERS,0.529
5,REVG,≤ 0.2
6,QTIM,≤ 0.2
7,KYAR,≤ 0.2
8,EYFS,≤ 0.2
9,PLFV,≤ 0.2
10,VHQV,≤ 0.2
11,TPHK,≤ 0.2
12,RYCG,0.974
13,RYNG,0.975
14,RYYG,0.997
15,RYNK,≤ 0.2
16,RYYN,0.383
17,RYYH,≤ 0.2
18,RYHG,1
19,RYCN,0.382
20,RYNY,0.466
21,RYCD,≤ 0.2
22,RYHQ,≤ 0.2
23,RYHK,≤ 0.2

row,Variant,one-hybrid fitness for binding parS DNA
1,IKAI,≤ 0.2
2,HHKY,≤ 0.2
3,RSDE,≤ 0.2
4,FGTM,≤ 0.2
5,PPRW,≤ 0.2
6,KGNG,≤ 0.2
7,QLTS,≤ 0.2
8,DASE,≤ 0.2
9,GPYH,0.233
10,GWLC,≤ 0.2
11,EELW,≤ 0.2
12,SCTR,≤ 0.2
13,IRQT,≤ 0.2
14,VEHR,≤ 0.2
15,RYWK,≤ 0.2
16,RYGR,≤ 0.2
17,RYLY,0.462
18,RYSG,0.984
19,RYWQ,≤ 0.2
20,RYGG,0.97
21,RYSP,≤ 0.2
22,RYSD,≤ 0.2
23,RYLG,0.986

row,Variant,one-hybrid fitness for binding parS DNA
1,RYLM,0.324
2,RYWG,0.89
3,RYGF,0.205
4,AIYV,≤ 0.2
5,RKII,≤ 0.2
6,QIVC,≤ 0.2
7,KAHG,≤ 0.2
8,VQHT,≤ 0.2
9,HLQY,≤ 0.2
10,RYRH,≤ 0.2
11,RYDG,0.913
12,RYRP,≤ 0.2
13,RYQM,0.31
14,RYDH,≤ 0.2
15,RYQF,0.207
16,RYDP,≤ 0.2
17,RYRG,0.92
18,RYQG,0.971
19,SLFE,≤ 0.2
20,WPSR,≤ 0.2
21,QMHP,≤ 0.2
22,VYQY,≤ 0.2
23,SHPH,≤ 0.2

row,Variant,one-hybrid fitness for binding parS DNA
1,RWNQ,≤ 0.2
2,RWNY,0.339
3,RWNT,0.682
4,RWET,0.437
5,RWAT,0.614
6,RWRT,0.722
7,RWAR,≤ 0.2
8,RWFT,0.497
9,RWDT,0.512
10,RWIT,0.387
11,PRFH,≤ 0.2
12,HAWM,≤ 0.2
13,IKVG,≤ 0.2
14,EEHS,≤ 0.2
15,NPMG,≤ 0.2
16,CKHA,≤ 0.2
17,GRFC,≤ 0.2
18,PTDC,≤ 0.2
19,AWVV,≤ 0.2
20,DFLV,≤ 0.2
21,TRVH,≤ 0.2
22,KVCE,≤ 0.2
23,NTDV,≤ 0.2

row,Variant,one-hybrid fitness for binding parS DNA
1,SNDS,≤ 0.2
2,RWGT,0.548
3,RWCY,≤ 0.2
4,RWCF,≤ 0.2
5,RWCT,0.611
6,RWHT,0.655
7,RWYT,0.596
8,RWPT,0.284
9,RWWT,0.507
10,PDGT,≤ 0.2
11,PKSV,≤ 0.2
12,QRHM,≤ 0.2
13,THKG,≤ 0.2
14,MWHG,≤ 0.2
15,YDRG,≤ 0.2
16,TVTH,≤ 0.2
17,GSYT,≤ 0.2
18,MYQT,≤ 0.2
